Measurements from PubChem BioAssay AID1159580 (chemical genetic matrix, 2015).
In all, about 5,500 compounds went through this assay and about 2,000 (36%) were called active. Inconclusive results (about 18%) are left out. Rule as the data show it: active = normalized growth mostly below about 0.91 (no sharp cut-off); inconclusive = no clear call, values can overlap the other calls; inactive = mostly above about 0.92. The list shows a part of the results.

Assay: chemical genetic growth profiling, strain panel (AID 1159580);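 also: tested at 20 µM; growth read once vehicle control cultures reached saturation at 30 °C; 1 = growth at the plate median or of vehicle wells; lower values mean less growth of the strain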
Conditions: growth OD

Measured: normalized growth

N[C@H](C(=O)O)[C@@H]1CC(Cl)=NO1
active: S. cerevisiae deletion strains, locus YAL013W, strain DEP1, active compounds read low 0.796 | S. cerevisiae deletion strains, locus YBR021W, strain FUR4, active compounds read low 1.27 [resistant] | S. cerevisiae deletion strains, locus YBR229C, strain ROT2, active compounds read low 0.629 | S. cerevisiae deletion strains, locus YCL029C, strain bik1, active compounds read low 0.258 | S. cerevisiae deletion strains, locus YDL035C, strain GPR1, active compounds read low 0.321 | S. cerevisiae deletion strains, locus YDL074C, strain BRE1, active compounds read low 0.48 | S. cerevisiae deletion strains, locus YDL101C, strain DUN1, active compounds read low 0.23 | S. cerevisiae deletion strains, locus YDL134C, strain PPH21, active compounds read low 0.355 | S. cerevisiae deletion strains, locus YDL185W, strain tfp1, active compounds read low 0.149 | S. cerevisiae deletion strains, locus YDL192W, strain arf1, active compounds read low 0.24 | S. cerevisiae deletion strains, locus YDR101C, strain arx1, active compounds read low 0.287 | S. cerevisiae deletion strains, locus YDR150W, strain NUM1, active compounds read low 0.605 | S. cerevisiae deletion strains, locus YDR162C, strain NBP2, active compounds read low 0.318 | S. cerevisiae deletion strains, locus YDR318W, strain mcm21, active compounds read low 0.199 | S. cerevisiae deletion strains, locus YDR388W, active compounds read low 0.191 | S. cerevisiae deletion strains, locus YDR502C, strain sam2, active compounds read low 0.2 | S. cerevisiae deletion strains, locus YEL061C, strain CIN8, active compounds read low 0.409 | S. cerevisiae deletion strains, locus YER110C, active compounds read low 0.451 | S. cerevisiae deletion strains, locus YER155C, strain BEM2, active compounds read low 0.464 | S. cerevisiae deletion strains, locus YER167W, strain BCK2, active compounds read low 0.288 | S. cerevisiae deletion strains, locus YGL078C, strain dbp3, active compounds read low 0.238 | S. cerevisiae deletion strains, locus YGL086W, strain mad1, active compounds read low 0.267 | S. cerevisiae deletion strains, locus YGL248W, strain PDE1, active compounds read low 0.331 | S. cerevisiae deletion strains, locus YGR078C, strain PAC10, active compounds read low 0.437 | S. cerevisiae deletion strains, locus YGR135W, strain pre9, active compounds read low 0.234 | S. cerevisiae deletion strains, locus YGR229C, strain SMI1, active compounds read low 0.197 | S. cerevisiae deletion strains, locus YGR252W, strain gcn5, active compounds read low 0.508 | S. cerevisiae deletion strains, locus YHR030C, strain SLT2, active compounds read low 0.478 | S. cerevisiae deletion strains, locus YHR079C, strain IRE1 (second series), active compounds read low 0.186 | S. cerevisiae deletion strains, locus YHR094C, strain hxt1, active compounds read low 0.275 | S. cerevisiae deletion strains, locus YHR129C, strain ARP1, active compounds read low 0.481 | S. cerevisiae deletion strains, locus YHR200W, strain rpn10, active compounds read low 0.376 | S. cerevisiae deletion strains, locus YIL066C, strain RNR3, active compounds read low 0.468 | S. cerevisiae deletion strains, locus YIL073C, strain SPO22, active compounds read low 0.39 | S. cerevisiae deletion strains, locus YIL125W, strain kgd1, active compounds read low 0.185 | S. cerevisiae deletion strains, locus YIR030C, strain dcg1, active compounds read low 0.26 | S. cerevisiae deletion strains, locus YJL095W, strain BCK1, active compounds read low 0.287 | S. cerevisiae deletion strains, locus YJL134W, strain LCB3, active compounds read low 0.605 | S. cerevisiae deletion strains, locus YJL168C, strain set2, active compounds read low 0.541 | S. cerevisiae deletion strains, locus YJL187C, strain SWE1 (second series), active compounds read low 0.345 | S. cerevisiae deletion strains, locus YJR043C, strain POL32, active compounds read low 0.267 | S. cerevisiae deletion strains, locus YJR075W, strain HOC1, active compounds read low 0.52 | S. cerevisiae deletion strains, locus YKL009W, strain mrt4, active compounds read low 0.381 | S. cerevisiae deletion strains, locus YKL068W, active compounds read low 0.433 | S. cerevisiae deletion strains, locus YKL085W, strain MDH1 (second series), active compounds read low 0.214 | S. cerevisiae deletion strains, locus YKL085W, strain MDH1, active compounds read low 0.214 | S. cerevisiae deletion strains, locus YKL190W, strain CNB1, active compounds read low 0.446 | S. cerevisiae deletion strains, locus YKR001C, strain vps1, active compounds read low 0.189 | S. cerevisiae deletion strains, locus YLR039C, strain RIC1, active compounds read low 0.45 | S. cerevisiae deletion strains, locus YLR058C, strain SHM2, active compounds read low 0.398 | S. cerevisiae deletion strains, locus YLR102C, strain apc9, active compounds read low 0.28 | S. cerevisiae deletion strains, locus YLR262C, strain YPT6, active compounds read low 0.516 | S. cerevisiae deletion strains, locus YLR268W, strain sec22, active compounds read low 0.174 | S. cerevisiae deletion strains, locus YLR330W, strain CHS5, active compounds read low 0.388 | S. cerevisiae deletion strains, locus YLR342W, strain FKS1 (second series), active compounds read low 0.573 | S. cerevisiae deletion strains, locus YLR371W, strain rom2, active compounds read low 0.505 | S. cerevisiae deletion strains, locus YLR418C, strain cdc73, active compounds read low 0.468 | S. cerevisiae deletion strains, locus YML016C, strain PPZ1, active compounds read low 0.364 | S. cerevisiae deletion strains, locus YML032C, strain rad52, active compounds read low 0.238 | S. cerevisiae deletion strains, locus YML124C, strain tub3, active compounds read low 0.302 | S. cerevisiae deletion strains, locus YMR078C, strain ctf18, active compounds read low 0.352 | S. cerevisiae deletion strains, locus YMR223W, strain ubp8, active compounds read low 0.22 | S. cerevisiae deletion strains, locus YMR263W, strain SAP30, active compounds read low 0.619 | S. cerevisiae deletion strains, locus YNL067W, strain RPL9B, active compounds read low 0.353 | S. cerevisiae deletion strains, locus YNL128W, strain TEP1, active compounds read low 0.29 | S. cerevisiae deletion strains, locus YNL153C, strain GIM3, active compounds read low 0.504 | S. cerevisiae deletion strains, locus YNL233W, strain BNI4, active compounds read low 0.419 | S. cerevisiae deletion strains, locus YNL250W, strain rad50, active compounds read low 0.246 | S. cerevisiae deletion strains, locus YNL271C, strain bni1, active compounds read low 0.188 | S. cerevisiae deletion strains, locus YNL298W, strain CLA4, active compounds read low 0.319 | S. cerevisiae deletion strains, locus YNL307C, strain MCK1, active compounds read low 0.0999 | S. cerevisiae deletion strains, locus YNL322C, strain KRE1, active compounds read low 0.457 | S. cerevisiae deletion strains, locus YNR052C, strain pop2, active compounds read low 0.11 | S. cerevisiae deletion strains, locus YOL006C, strain TOP1, active compounds read low 0.495 | S. cerevisiae deletion strains, locus YOL147C, strain pex11, active compounds read low 0.27 | S. cerevisiae deletion strains, locus YOR061W, strain CKA2, active compounds read low 0.483 | S. cerevisiae deletion strains, locus YOR069W, strain VPS5, active compounds read low 0.447 | S. cerevisiae deletion strains, locus YOR136W, strain idh2, active compounds read low 0.272 | S. cerevisiae deletion strains, locus YOR144C, strain elg1, active compounds read low 0.352 | S. cerevisiae deletion strains, locus YOR184W, strain ser1, active compounds read low 0.152 | S. cerevisiae deletion strains, locus YOR316C, strain cot1, active compounds read low 0.359 | S. cerevisiae deletion strains, locus YPL055C, strain LGE1, active compounds read low 0.448 | S. cerevisiae deletion strains, locus YPL241C, strain CIN2, active compounds read low 0.571 | S. cerevisiae deletion strains, locus YPR119W, strain clb2, active compounds read low 0.335 | S. cerevisiae deletion strains, locus YPR141C, strain kar3, active compounds read low 0.272 | S. cerevisiae deletion strains, locus YPR163C, strain tif3, active compounds read low 0.307 | S. cerevisiae deletion strains, locus YPR167C, strain met16, active compounds read low 0.392 | S. cerevisiae deletion strains, strain wtn01, active compounds read low 0.212 | S. cerevisiae strains, strain wild type, active compounds read low 0.351
inactive: S. cerevisiae deletion strains, locus YMR307W, strain GAS1, active compounds read low 0.671 | S. cerevisiae deletion strains, locus YOL012C, strain htz1 0.224
